In PubChem BioAssay (EPA / NIEHS):
The source made the active and inactive calls. How the source made its calls: active means hit-call score of the fitted dose curve at least 0.9, where 1 is the maximum; inactive means score below 0.9.

read-out: Glutamate-cysteine ligase regulatory (GCLM), GCLM (gene 2730); assay: LTEA_HepaRG_GCLM: Life Technologies and Expression Analysis (LTEA) Assay for Glutamate-cysteine ligase regulatory (GCLM) using HepaRG (AID 2283500); conditions: mRNA level, 48 h; actives raise or lower the signal
Procedure: LTEA_HepaRG is a cell based, multiplexed-readout assay that uses HepaRG, a human liver cell line, with measurements taken at 48 hours after chemical dosing on a 96-well plate.LTEA_HepaRG_GCLM is one of 102 assay component(s) measured in the LTEA HepaRG cell culture assay. It is a marker of Cell proliferation, survival, death.Data from the assay component LTEA_HepaRG_GCLM was analyzed into 1 endpoint. This assay endpoint, LTEA_HepaRG_GCLM, was analyzed with bidirectional fitting relative to DMSO as the negative control and baseline of activity. Using a type of inducible reporter, measures of mRNA induction for gain or loss-of-signal activity can be used to understand regulation of transcription factor activity. To generalize the intended target to other relatable targets, this assay endpoint is annotated to the ligase intended target family, where the subfamily is C-N ligase.
A total of 1060 chemcials from the ToxCast library were tested in eight-point concentration-response experiments. Cell culture and cytotoxicity assays were conducted at Thermo Fisher Scientific's Custom Services facility (Madison, WI). A single lot of human HepaRG cells (Thermo Fisher Scientific, Frederick, MD) was used for the cell culture experiments. 96-well format collagen type I coated plates of human HepaRG cells were prepared using established methods. Briefly, cryopreserved HepaRG cells were thawed, plated at a density of approximately 100,000 cells/well in HepaRG Thaw, Plate, and General Purpose media (HPRG770, Thermo Fisher Scientific), and incubated for 48 hours. 0.5% DMSO was selected as vehicle control to balance the requisite need of DMSO in HepaRG cultures to maintain differentiation (for example, baseline metabolism, proportions of hepatocytes vs. cholangiocytes), while enabling further hepatic receptor pathway activation (for example, PXR and CAR) in response to chemical exposure. 48 hours after plating, the culture medium was replaced with HepaRG Serum-Free Incudtion Media. Cells were exposed to each test chemical in duplicate and maintained in CO2 incubators for another 48 hours. Chemical plates were thawed to room temperature and 200x concentrations of treatment groups were prepared. 8-point conentration-reponse curves were made with the highest exposure at 100 uM, followed by half-log dilutions, all in 0.5% DMSO. Each test plate contained variouse controls, induction positive controls (1mM phenobarbital), cytotoxicity positive controls ([…] aflatoxin B1), vehicle controls (0.5% DMSO), and total lysis controls (0.5% DMSO). Cell morphology images were taken using an Essen IncuCyte FLR automated microscope, with six 96-well plates imaged in about 24 minutes. Images were captured and exported and JPEG files. Spent culture media was transfered to black-well plates for the LDH assay, and remaining media was sorted at -80 C for later use. Cells were treated with RLT buffer and frozen until shipped for gene expression analysis. Total RNA was isolated from the cell suspension in 75 uL of Buffer RLT (Qiagen, Germantown, MD 20874) by Quintiles/Expression Analysis (Durham, NC) using a custom isolation procedure. Total RNA from each plate well was transferred to a preamplification plate. Fluidigm's 96.96 Dynamic ArrayTM (Fluidigm, Amsterdam, the Netherlands) technology was used for gene expression analyses by quantitative reverse transcription polymerase chain reaction (qRT-PCR, performed by Quintiles/Expression Analysis, Durham, NC)89. Standard TaqManTM Assays (Applied Biosystems/ThermoFisher Scientific, Foster City, CA) were used to assess the expression of 93 genes selected based on their selectivity and sensitivity to important hepatic receptors known to be modulated by environmental chemicals; importance in human hepatocyte functionality; and hepatotoxicity. […]

SMILES	AC50	outcome
C=C(C)[C@H]1Cc2c(ccc3c2O[C@@H]2COc4cc(OC)c(OC)cc4[C@@H]2C3=O)O1	2.57 µM (active)	
S=C1NCCN1		inactive
CN(C)NC(=O)CCC(=O)O		inactive
COP(=O)(NC(C)=O)SC (stereo not given)		inactive
Cc1cc(C2CC2)nc(Nc2ccccc2)n1		inactive
CSC1=N[C@@](C)(c2ccccc2)C(=O)N1Nc1ccccc1	25 µM (active)	
COP(=O)(OC)SCn1c(=O)oc2cc(Cl)cnc21		inactive
CNC(=O)Oc1cccc2c1OC(C)(C)O2		inactive
CCOP(=S)(OCC)Oc1ccc2c(C)c(Cl)c(=O)oc2c1		inactive
CNC(=O)ON=C(SC)C(=O)N(C)C		inactive
C[N+]1(C)CCCCC1		inactive
COc1cccc(C(=O)NN(C(=O)c2cc(C)cc(C)c2)C(C)(C)C)c1C		inactive
C[Si](Cn1cncn1)(c1ccc(F)cc1)c1ccc(F)cc1	62.8 µM (active)	
CCNc1nc(Cl)nc(NC(C)(C)C#N)n1		inactive
FC(F)C(F)(F)OCC(Cn1cncn1)c1ccc(Cl)cc1Cl (stereo not given)	13 µM (active)	
CCc1cccc(C)c1N(C(=O)CCl)C(C)COC (stereo not given)		inactive
CON=C(C(=O)OC)c1ccccc1CON=C(C)c1cccc(C(F)(F)F)c1		inactive
COP(=O)(OC)OC(Br)C(Cl)(Cl)Br (stereo not given)		inactive
CC(C)N(C(=O)SCC(Cl)=C(Cl)Cl)C(C)C		inactive
CCc1cnc(C2=NC(C)(C(C)C)C(=O)N2)c(C(=O)O)c1 (stereo not given)		inactive

SMILES	AC50	outcome
CCOP(=O)(OCC)Oc1cc(C)nc(C(C)C)n1		inactive
CN(C)C(=O)Nc1cccc(C(F)(F)F)c1		inactive
COc1cc(OC)nc(Sc2cccc(Cl)c2C(=O)O)n1		inactive
CCc1cccc(CC)c1N(COC)C(=O)CCl		inactive
O=[N+]([O-])c1cc(C(F)(F)F)c(Cl)c([N+](=O)[O-])c1Nc1ncc(C(F)(F)F)cc1Cl		inactive
CC[C@H](C)[C@H]1O[C@]2(C=C[C@@H]1C)C[C@@H]1C[C@@H](C/C=C(\C)[C@@H](O[C@H]3C[C@H](OC)[C@@H](O[C@H]4C[C@H](OC)[C@@H](NC)[C@H](C)O4)[C@H](C)O3)[C@@H](C)/C=C/C=C3\CO[C@@H]4[C@H](O)C(C)=C[C@@H](C(=O)O1)[C@]34O)O2		inactive
CC1(C(=O)Nc2ccc(O)c(Cl)c2Cl)CCCCC1		inactive
CN1COCN(Cc2cnc(Cl)s2)C1=N[N+](=O)[O-]		inactive
CCOP(=S)(OCC)Oc1ccc([N+](=O)[O-])cc1		inactive
CC(C)[C@H](C(=O)O[C@H](C#N)c1cccc(Oc2ccccc2)c1)c1ccc(Cl)cc1		inactive
O=c1ccc(=O)[nH][nH]1		inactive
C#CC(C)(C)NC(=O)c1cc(Cl)cc(Cl)c1		inactive
CC(C)=CC1C(C(=O)OCN2C(=O)C3=C(CCCC3)C2=O)C1(C)C (stereo not given)		inactive
CCCCOC(=O)c1ccccc1C(=O)O		inactive
CC1=NNC(=O)N(/N=C/c2cccnc2)C1		inactive
N#CSCSC#N	80.6 µM (active)	
CCOC(=O)COc1cc(-c2nn(C)c(OC(F)F)c2Cl)c(F)cc1Cl		inactive
CCOP(=S)(OCC)Oc1cc(C)nc(C(C)C)n1		inactive
CCCCN(CC)c1c([N+](=O)[O-])cc(C(F)(F)F)cc1[N+](=O)[O-]		inactive
Nc1c(Cl)cc([N+](=O)[O-])cc1Cl		inactive
